# In all, about 5,700 compounds went through this assay and about 85 (1%) were called active. No stated cut-off is given here; in the data, active means p53-positive nuclei above about 36% (passing the limit was not always enough); inactive means the rest. Many of the other results were omitted from the sample, so actives are more common in it than they were. Peptide text beside a SMILES is read from it. * marks the point of attachment. Cbz = O=C(OCc1ccccc1)*
# Key:
# [1] = p53 stabilisation in HPV-positive human cells, imaging, p53-positive nuclei imaging, 24 h, 48 h (AID 1508601); conditions: 24/48 h
# [2] = biological target: Cellular tumor antigen p53 (Homo sapiens) (UniProt P04637); experiment: as above; conditions: 24/48 h, stronger effect = higher value
# [3] = measured here: cell number at 24 h, concentration not given here
# [4] = measured here: cell number at 48 h, concentration not given here
# [5] = measured here: p53 positive nuclei at 24 h, concentration not given here
# [6] = measured here: cell number at 24 h, Library stock concentration: 80 uM
# [7] = measured here: cell number at 24 h, Library stock concentration: 400 uM
# [8] = measured here: cell number at 24 h, Library stock concentration: 2 mM
# [9] = measured here: cell number at 24 h, Library stock concentration: 10 mM
# [10] = measured here: cell number at 48 h, Library stock concentration: 80 uM
# [11] = measured here: cell number at 48 h, Library stock concentration: 400 uM
# [12] = measured here: cell number at 48 h, Library stock concentration: 2 mM
# [13] = measured here: cell number at 48 h, Library stock concentration: 10 mM
# [14] = Library stock concentration: 80 uM
# [15] = Library stock concentration: 400 uM
# [16] = Library stock concentration: 2 mM
# [17] = Library stock concentration: 10 mM
# [18] = measured here: p53 positive nuclei at 24 h, Library stock concentration: 80 uM
# [19] = measured here: p53 positive nuclei at 24 h, Library stock concentration: 400 uM
# [20] = measured here: p53 positive nuclei at 24 h, Library stock concentration: 2 mM
# [21] = measured here: p53 positive nuclei at 24 h, Library stock concentration: 10 mM
# [22] = measured here: cell number at 24 h, Library stock concentration: 3.33 mM
# [23] = measured here: cell number at 48 h, Library stock concentration: 3.33 mM
# [24] = Library stock concentration: 3.33 mM
# [25] = measured here: p53 positive nuclei at 24 h, Library stock concentration: 3.33 mM
# Chain of Cellular tumor antigen p53 (Homo sapiens) (P04637 whole entry, looked up): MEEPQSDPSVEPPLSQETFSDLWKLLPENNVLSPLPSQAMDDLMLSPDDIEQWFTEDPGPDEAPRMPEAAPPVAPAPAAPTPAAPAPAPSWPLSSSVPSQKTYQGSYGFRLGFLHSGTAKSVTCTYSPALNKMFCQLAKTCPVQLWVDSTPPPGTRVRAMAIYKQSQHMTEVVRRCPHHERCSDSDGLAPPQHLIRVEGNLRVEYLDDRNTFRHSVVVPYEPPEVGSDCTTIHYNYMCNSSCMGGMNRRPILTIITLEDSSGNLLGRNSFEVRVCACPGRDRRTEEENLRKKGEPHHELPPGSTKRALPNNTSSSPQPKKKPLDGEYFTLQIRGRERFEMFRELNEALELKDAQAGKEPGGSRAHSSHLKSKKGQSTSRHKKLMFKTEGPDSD
structure (smiles),measurement,setting,value
CC(Oc1ccc2c(c1)OCO2)C(=O)N(Cc1nccn1C)C(C)C (configuration not stated),"nuclei count, normalised",[1]; [3],101%
same,"nuclei count, normalised",[1]; [4],109%
same,"p53-positive nuclei, normalised",[2]; concentration not given here,-0.128% (inactive)
same,"p53-positive nuclei, normalised",[2]; [5],0.148%
CCCCc1ccc(N=CNO)c(C)c1,"nuclei count, normalised",[1]; [6],102%
same,"nuclei count, normalised",[1]; [7],87.8%
same,"nuclei count, normalised",[1]; [8],104%
same,"nuclei count, normalised",[1]; [9],97.5%
same,"nuclei count, normalised",[1]; [3],112%
same,"nuclei count, normalised",[1]; [10],102%
same,"nuclei count, normalised",[1]; [11],96.8%
same,"nuclei count, normalised",[1]; [12],107%
same,"nuclei count, normalised",[1]; [13],103%
same,"nuclei count, normalised",[1]; [4],114%
same,"p53-positive nuclei, normalised",[2]; [14],-0.0421% (inactive)
same,"p53-positive nuclei, normalised",[2]; [15],-0.0681% (inactive)
same,"p53-positive nuclei, normalised",[2]; [16],-0.128% (inactive)
same,"p53-positive nuclei, normalised",[2]; [17],-0.158% (inactive)
same,"p53-positive nuclei, normalised",[2]; concentration not given here,-0.0134% (inactive)
same,"p53-positive nuclei, normalised",[2]; [18],-0.116%
same,"p53-positive nuclei, normalised",[2]; [19],0.0745%
same,"p53-positive nuclei, normalised",[2]; [20],0.0465%
same,"p53-positive nuclei, normalised",[2]; [21],0.123%
same,"p53-positive nuclei, normalised",[2]; [5],-0.0878%
O=C(Nc1ccccc1Br)NC1CCN(c2ccc(C(F)(F)F)cn2)C1 (configuration not stated),"nuclei count, normalised",[1]; [22],102%
same,"nuclei count, normalised",[1]; [23],96.3%
same,"p53-positive nuclei, normalised",[2]; [24],-0.163% (inactive)
same,"p53-positive nuclei, normalised",[2]; [25],-0.314%
CCCCC/C=C\C/C=C\C/C=C\C/C=C\CCCC(=O)C(F)(F)F,"nuclei count, normalised",[1]; [3],108%
same,"nuclei count, normalised",[1]; [4],109%
same,"p53-positive nuclei, normalised",[2]; concentration not given here,-0.148% (inactive)
same,"p53-positive nuclei, normalised",[2]; [5],-0.0854%
Nc1ncn([C@@H]2O[C@@H](CO)[C@H](O)[C@@H]2O)c(=O)n1,"nuclei count, normalised",[1]; [6],122%
same,"nuclei count, normalised",[1]; [7],116%
same,"nuclei count, normalised",[1]; [8],110%
same,"nuclei count, normalised",[1]; [9],65.9%
same,"nuclei count, normalised",[1]; [10],122%
same,"nuclei count, normalised",[1]; [11],116%
same,"nuclei count, normalised",[1]; [12],111%
same,"nuclei count, normalised",[1]; [13],63.4%
same,"p53-positive nuclei, normalised",[2]; [14],-0.241% (inactive)
same,"p53-positive nuclei, normalised",[2]; [15],-0.762% (inactive)
same,"p53-positive nuclei, normalised",[2]; [16],-0.515% (inactive)
same,"p53-positive nuclei, normalised",[2]; [17],0.325% (inactive)
same,"p53-positive nuclei, normalised",[2]; [18],1.31%
same,"p53-positive nuclei, normalised",[2]; [19],-0.12%
same,"p53-positive nuclei, normalised",[2]; [20],0.0304%
same,"p53-positive nuclei, normalised",[2]; [21],0.106%
CC(NC(=O)C(Cc1ccccc1)NC(=O)OCc1ccccc1)C(=O)CF (configuration not stated),"nuclei count, normalised",[1]; [22],108%
same,"nuclei count, normalised",[1]; [23],101%
same,"p53-positive nuclei, normalised",[2]; [24],-0.054% (inactive)
same,"p53-positive nuclei, normalised",[2]; [25],-0.116%
CC(C)CC(C=O)NC(=O)C(CC(C)C)NC(=O)C(CC(C)C)NC(=O)OCc1ccccc1 (stereo not drawn) (Cbz-Leu-Leu-Leu-aldehyde; configuration not given here),"nuclei count, normalised","[1]; measured here: cell number at 24 h, Library stock concentration: 46 uM",112%
same,"nuclei count, normalised","[1]; measured here: cell number at 24 h, Library stock concentration: 278 uM",112%
same,"nuclei count, normalised","[1]; measured here: cell number at 24 h, Library stock concentration: 1.67 mM",62%
same,"nuclei count, normalised",[1]; [22],46.1%
same,"nuclei count, normalised",[1]; [9],59.9%
same,"nuclei count, normalised","[1]; measured here: cell number at 48 h, Library stock concentration: 46 uM",111%
same,"nuclei count, normalised","[1]; measured here: cell number at 48 h, Library stock concentration: 278 uM",104%
same,"nuclei count, normalised","[1]; measured here: cell number at 48 h, Library stock concentration: 1.67 mM",46.9%
same,"nuclei count, normalised",[1]; [23],38.7%
same,"nuclei count, normalised",[1]; [13],46.7%
same,"p53-positive nuclei, normalised",[2]; Library stock concentration: 46 uM,-0.152% (inactive)
same,"p53-positive nuclei, normalised",[2]; Library stock concentration: 278 uM,0.0393% (inactive)
same,"p53-positive nuclei, normalised",[2]; Library stock concentration: 1.67 mM,92% (active)
same,"p53-positive nuclei, normalised",[2]; [24],92% (active)
same,"p53-positive nuclei, normalised",[2]; [17],106% (active)
same,"p53-positive nuclei, normalised","[2]; measured here: p53 positive nuclei at 24 h, Library stock concentration: 46 uM",0.0832%
same,"p53-positive nuclei, normalised","[2]; measured here: p53 positive nuclei at 24 h, Library stock concentration: 278 uM",-0.0262%
same,"p53-positive nuclei, normalised","[2]; measured here: p53 positive nuclei at 24 h, Library stock concentration: 1.67 mM",44.6%
same,"p53-positive nuclei, normalised",[2]; [25],87.5%
same,"p53-positive nuclei, normalised",[2]; [21],135%
